Test results from the supplement of paper PMC8975748.
Structures can show the parent of a compound that is named as a salt. ± gives the standard deviation of the averaged measurements.

What was measured:
[1] = system: Saccharomyces cerevisiae BY4741 SeMeCo community; test: mean cell size (pixel area) (pixels); higher = larger cells; conditions: 10 µM; 24 h; SM minimal medium
In short: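 Mean cell pixel area per well was determined by automated confocal microscopy with Harmony analysis of paraformaldehyde-fixed cells. The cells, a Saccharomyces cerevisiae BY4741 community of four plasmids that each complement one auxotrophy and carry a fluorescent marker, were incubated for 24 h with drug at a final 10 µM in SM medium in 384-well plates. Numbers are averaged over 3 replicates. Same SeMeCo high-content imaging drug screen: Selleck FDA-approved drugs at 10 µM, 24 h in SM medium, 384-well plates, 3 replicates.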

[2] = system: Saccharomyces cerevisiae BY4741 SeMeCo community; test: z-score of prototroph abundance vs DMSO median; higher = larger share of this subpopulation than in DMSO controls; conditions: 10 µM; 24 h; SM minimal medium; subpopulation (auxotrophy): Prototroph
In short: (§1)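 A Saccharomyces cerevisiae BY4741 community carried four plasmids, each restoring one auxotrophy and encoding a distinct fluorescent protein. It was pre-grown overnight to OD600 1.0, diluted to 0.3, and 70 µl was added to 384-well plates acoustically predosed with library drugs (10 µM final), then grown 24 h in minimal SM medium. Cells were paraformaldehyde-fixed and imaged by automated confocal microscopy, with single-auxotroph fluorescent strains setting thresholds and autofluorescence correction. Each subpopulation's abundance was scored as a z-score against the vehicle-well median.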

[3] = system: Saccharomyces cerevisiae BY4741 SeMeCo community; test: z-score of subpopulation abundance vs DMSO median, subpopulation auxotrophic for M; higher = larger share of this subpopulation than in DMSO controls; conditions: 10 µM; 24 h; SM minimal medium; subpopulation (auxotrophy): M
In short: as §1

[4] = system: Saccharomyces cerevisiae BY4741 SeMeCo community; test: z-score of subpopulation abundance vs DMSO median, subpopulation auxotrophic for L; higher = larger share of this subpopulation than in DMSO controls; conditions: 10 µM; 24 h; SM minimal medium; subpopulation (auxotrophy): L
In short: as §1

[5] = system: Saccharomyces cerevisiae BY4741 SeMeCo community; test: z-score of subpopulation abundance vs DMSO median, subpopulation auxotrophic for U; higher = larger share of this subpopulation than in DMSO controls; conditions: 10 µM; 24 h; SM minimal medium; subpopulation (auxotrophy): U
In short: as §1

[6] = system: Saccharomyces cerevisiae BY4741 SeMeCo community; test: z-score of subpopulation abundance vs DMSO median, subpopulation auxotrophic for H; higher = larger share of this subpopulation than in DMSO controls; conditions: 10 µM; 24 h; SM minimal medium; subpopulation (auxotrophy): H
In short: as §1

[7] = system: Saccharomyces cerevisiae BY4741 SeMeCo community; test: z-score of subpopulation abundance vs DMSO median, subpopulation auxotrophic for LU; higher = larger share of this subpopulation than in DMSO controls; conditions: 10 µM; 24 h; SM minimal medium; subpopulation (auxotrophy): LU
In short: as §1

[8] = system: Saccharomyces cerevisiae BY4741 SeMeCo community; test: z-score of subpopulation abundance vs DMSO median, subpopulation auxotrophic for LM; higher = larger share of this subpopulation than in DMSO controls; conditions: 10 µM; 24 h; SM minimal medium; subpopulation (auxotrophy): LM
In short: as §1

[9] = system: Saccharomyces cerevisiae BY4741 SeMeCo community; test: z-score of subpopulation abundance vs DMSO median, subpopulation auxotrophic for HM; higher = larger share of this subpopulation than in DMSO controls; conditions: 10 µM; 24 h; SM minimal medium; subpopulation (auxotrophy): HM
In short: as §1

[10] = system: Saccharomyces cerevisiae BY4741 SeMeCo community; test: z-score of subpopulation abundance vs DMSO median, subpopulation auxotrophic for HU; higher = larger share of this subpopulation than in DMSO controls; conditions: 10 µM; 24 h; SM minimal medium; subpopulation (auxotrophy): HU
In short: as §1

[11] = system: Saccharomyces cerevisiae BY4741 SeMeCo community; test: z-score of subpopulation abundance vs DMSO median, subpopulation auxotrophic for UM; higher = larger share of this subpopulation than in DMSO controls; conditions: 10 µM; 24 h; SM minimal medium; subpopulation (auxotrophy): UM
In short: as §1

[12] = system: Saccharomyces cerevisiae BY4741 SeMeCo community; test: z-score of subpopulation abundance vs DMSO median, subpopulation auxotrophic for HL; higher = larger share of this subpopulation than in DMSO controls; conditions: 10 µM; 24 h; SM minimal medium; subpopulation (auxotrophy): HL
In short: as §1

[13] = system: Saccharomyces cerevisiae BY4741 SeMeCo community; test: z-score of subpopulation abundance vs DMSO median, subpopulation auxotrophic for HLU; higher = larger share of this subpopulation than in DMSO controls; conditions: 10 µM; 24 h; SM minimal medium; subpopulation (auxotrophy): HLU
In short: as §1

[14] = system: Saccharomyces cerevisiae BY4741 SeMeCo community; test: z-score of subpopulation abundance vs DMSO median, subpopulation auxotrophic for LUM; higher = larger share of this subpopulation than in DMSO controls; conditions: 10 µM; 24 h; SM minimal medium; subpopulation (auxotrophy): LUM
In short: as §1

[15] = system: Saccharomyces cerevisiae BY4741 SeMeCo community; test: z-score of subpopulation abundance vs DMSO median, subpopulation auxotrophic for HLUM; higher = larger share of this subpopulation than in DMSO controls; conditions: 10 µM; 24 h; SM minimal medium; subpopulation (auxotrophy): HLUM
In short: as §1

[16] = system: Saccharomyces cerevisiae BY4741 SeMeCo community; test: z-score of subpopulation abundance vs DMSO median, subpopulation auxotrophic for HUM; higher = larger share of this subpopulation than in DMSO controls; conditions: 10 µM; 24 h; SM minimal medium; subpopulation (auxotrophy): HUM
In short: as §1

[17] = system: Saccharomyces cerevisiae BY4741 SeMeCo community; test: z-score of subpopulation abundance vs DMSO median, subpopulation auxotrophic for HLM; higher = larger share of this subpopulation than in DMSO controls; conditions: 10 µM; 24 h; SM minimal medium; subpopulation (auxotrophy): HLM
In short: as §1

Row | Compound | mean cell size [1] | z-score of prototroph abundance [2] | z-score of subpopulation abundance [3] | z-score of subpopulation abundance [4] | z-score of subpopulation abundance [5] | z-score of subpopulation abundance [6] | z-score of subpopulation abundance [7] | z-score of subpopulation abundance [8] | z-score of subpopulation abundance [9] | z-score of subpopulation abundance [10] | z-score of subpopulation abundance [11] | z-score of subpopulation abundance [12] | z-score of subpopulation abundance [13] | z-score of subpopulation abundance [14] | z-score of subpopulation abundance [15] | z-score of subpopulation abundance [16] | z-score of subpopulation abundance [17]
1 | Cc1cc(O)cc(C)c1Cl [Chloroxylenol] | 12.7 ± 0.17 | -1.56 | 0.89 | 0.85 | 0.84 | 0.68 | 0.64 | 0.41 | 0.32 | 1.05 | 1.27 | 0.81 | 0.24 | 0.54 | 0.12 |  | 
2 | C[C@@H](O)[C@H]1C(=O)N2C(C(=O)OCOC(=O)C(C)(C)C)=C(SC3CN(C4=NCCS4)C3)[C@H](C)[C@H]12 [Tebipenem Pivoxil] | 12.4 ± 0.16 | 0.66 | -0.17 | 0 |  | -0.29 | -0.6 |  | -0.9 | -0.03 | -0.27 | -0.41 | -0.99 |  | -0.74 | -0.67 | 
3 | CCc1c(C)[nH]c2c1C(=O)C(CN1CCOCC1)CC2 (centres undefined) [Molindone hydrochloride] | 12.2 ± 0.13 | 0.46 | -0.61 | 0.73 |  | -0.43 | -0.32 |  | -0.54 | -0.73 |  | 0.22 | 0.45 | -0.28 | 0.04 | -0.76 | 
4 | CCN1CCC[C@H]1CNC(=O)c1cc(S(N)(=O)=O)ccc1OC [Levosulpiride] | 12.5 ± 0.17 | 0.49 | -0.33 |  | 0.41 | -0.73 | 0.1 | -0.65 | -0.96 | -0.27 | 0.08 | -0.21 | -1.02 | 0.3 | -0.54 | 0.24 | -0.19
5 | COC1C(O)CC(=O)OC(C)CC=CC=CC(OC2CCC(N(C)C)C(C)O2)C(C)CC(CC=O)C1OC1OC(C)C(OC2CC(C)(O)C(O)C(C)O2)C(N(C)C)C1O (centres undefined) [Spiramycin] |  | 0.08 | -0.36 | -0.29 | 0.01 | -0.16 | -0.46 | -0.48 | -0.27 | 0.31 | 0.4 |  | -0.77 | -0.43 | 0.17 | -0.02 | 
6 | CN[C@@H]1[C@H](O[C@H]2[C@H](O[C@H]3[C@H](O)[C@@H](O)[C@H](N=C(N)N)[C@@H](O)[C@@H]3N=C(N)N)O[C@@H](C)[C@]2(O)C=O)O[C@@H](CO)[C@H](O)[C@H]1O [Streptomycin sulfate] |  | 0.05 | -0.43 | -1.14 |  | 0.36 | -0.25 |  | 0.19 |  | 0.8 | -0.36 | -0.4 | -0.33 | -0.41 | 0.39 | 
7 | COc1cc2c(cc1OC)[C@@H]1Cc3ccc(OC)c(OC)c3CN1CC2 [Rotundine] | 12.5 ± 0.15 | -0.12 | 0.07 |  | 0.7 | 0.05 | 0.16 | -0.15 | -0.02 | 0.17 | -0.01 | 0.52 | 0.67 | -0.04 | 0.13 | 0.14 | -0.41
